Results published in PubChem BioAssay (NCATS).
Inconclusive results are not listed. Values without a mark were called inactive. Calls come from the whole dose curve; as a rule, active = well fitted cell-killing curve with a large enough effect; inconclusive = small, poorly fitted or top-dose-only effect, or effect the other way; inactive = flat fitted curve, though single readings scatter.

System: CASKI
Assay: Primary qHTS to identify gynecologic anti-cancer compounds using libraries of approved drugs and bioactive compounds (AID 1345084); note: nearly all actives have a fitted effect of over 55% in size
Details: Gynecologic cancer cell panel viability, ATPlite luminescence, 48 h; series mostly up to 57.5 µM; activity change, negative = cytotoxicity: at the top concentration
Method in brief: (§1)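 48 h compound exposure at 37 C, 5% CO2; five-point qHTS. ATPlite luminescence readout of cell ATP.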
% is set by controls: 0 for no effect and ±100 for the full control effect.

SMILES	activity change, negative = cytotoxicity
COc1ccc(S(=O)(=O)Nc2cc(Cl)cc(Cl)c2OC)cc1N1CCNCC1	-21.9%
CC(=O)O[C@H]1[C@@]2(O)C[C@H](C)[C@H](OC(=O)c3ccccc3)[C@@H]2[C@@H](OC(=O)CO)[C@]2(OC(C)=O)C[C@H]3C(=O)C(C)(C)C[C@@H]3[C@@]1(C)[C@H]2OC(C)=O	-0.342% [at 25.3 µM]
COc1ccc2cc(-c3cc(-c4cc(Cl)cc(Cl)c4)nn3C(C)c3ccc(C(=O)NCCC(=O)O)cc3)ccc2c1 (stereo not given)	19.6%
CCCCC1CCC(c2nc(-c3ccncc3)no2)CC1 (stereo not given)	12%
CC(C)CCCCC(=O)N[C@@H](CO)C(=O)N[C@@H](CC(C)C)C(=O)[C@@]1(CO)CO1	0.795%
COc1ccc(NC(=O)c2ccc(-c3ccc(C(=N)N)cc3C)cc2)cc1N1CCN(C)CC1	-0.388%
CC(C)(Cc1nc(-c2ccc(O)cn2)no1)C(=O)NC1=C(C(=O)O)CCCC1	11.7%
CCCN(CCc1ccsc1)C1CCc2c(O)cccc2C1 (stereo not given)	9.68%
CCn1c(=O)n([C@H]2CCCN(c3nccc(-c4cc5ccccc5o4)n3)C2)c2ccccc21	8.5%
CC(=O)OC1CC(C)(C(=O)O)CC2C3=CC(=O)C4C5(C)CCC(OC6OC(C(=O)O)C(O)C(O)C6OC6OC(C(=O)O)C(O)C(O)C6O)C(C)(C)C5CCC4(C)C3(C)CCC12C (stereo not given)	12.9% [at 11.6 µM]
COC1=CC(=O)C=C(C)C12Oc1c(Cl)c(OC)cc(OC)c1C2=O (stereo not given)	0.0149% [at 38.5 µM]
O=C(Nc1ccn(Cc2ccc(O)cc2C(F)(F)F)n1)c1c(F)cccc1F	11.6%
Cc1cccc(N2CCN(C(=O)c3cc(S(=O)(=O)N(C)C)ccc3N3CCCC3)CC2)c1C	2.88%
COC(=O)c1ccnc(-c2cc(C(=O)Nc3ccc(C4(N)CC4)cc3)ccn2)c1	9.66%
COc1ccc(CCO[C@@H]2O[C@H](CO[C@H]3OC[C@](O)(CO)[C@H]3O)[C@@H](OC(=O)/C=C/c3ccc(O)c(O)c3)[C@H](O[C@@H]3O[C@@H](C)[C@H](O)[C@@H](O)[C@H]3O)[C@H]2O)cc1OC	1.39% [at 25.3 µM]
CC(C)(C)c1ccc(C(=O)Nc2cn3cc(-n4ccnc4)ccc3n2)cc1	-5.87%
C[C@@H](NC(=O)C(=O)c1c[nH]c2ccc([N+](=O)[O-])cc12)c1ccccc1	7.36%
COc1ccc(NC(=O)c2ccc(-c3ccc(-c4nnc(C)o4)cc3C)cc2)cc1N1CCN(C)CC1	-1.92%
C=C1C(=O)OC2CC(C)C(CCC(C)O)=CCC12 (stereo not given)	-17%

SMILES	activity change, negative = cytotoxicity
CC(C)Nc1nc(Nc2ccccc2)nc(-c2ccccc2)n1	-1.81%
O=C(NCCCNc1nc(Nc2cccc(CN3CCOCC3)c2)ncc1C1CC1)C1CCC1	-27.3%
Cc1cc2c(N3CCCC3)nc(N3CCCC3)nc2n1C	1.91%
O=C(c1cc(Cc2n[nH]c(=O)c3ccccc23)ccc1F)N1CCCNCC1	4.98%
CCNC1(C(N)=O)CCN(c2ncnc3c2nc(-c2ccccc2Cl)n3-c2ccc(Cl)cc2)CC1	5.3%
CCCOc1ccc(S(=O)(=O)N2CCN(CCO)CC2)cc1-c1nc2c(CCC)cn(CC)c2c(=O)[nH]1	13.7%
CN1CCN(C2=Nc3ccccc3Nc3ccc(OS(=O)(=O)C(F)(F)F)cc32)CC1	-3.16%
CCOc1ccc(CCNC(=O)c2cc3sc(Cl)cc3n2C)cc1OCC	14.1%
NS(=O)(=O)c1ccc(NC(=O)Nc2ccc(F)cc2)cc1	4.17%
O=C(Nc1cccnc1)c1cc(-c2ccnc(F)c2)ccc1OCc1ccccc1	-1.31%
Cc1cc(C)c(-n2cc(C)c3c(Cl)nc(C)nc32)c(C)c1	-0.41%
Cc1cc(C)c(S(=O)(=O)n2cc(C)cc2C)c(C)c1	-7.41%
O=C(c1ccc(OC(F)F)c(C#Cc2ccccn2)c1)N1Cc2cccnc2C1	-1.93%
CC1=C(C(=O)Nc2cc(Cl)ccc2Cl)C(c2ccco2)C2=C(CCCC2=O)N1 (stereo not given)	11.4%
COc1ccc2c(NC(=O)Nc3cccc(C(F)(F)F)n3)ccnc2c1	5.44%
CC[C@H](C)/C=C(C)/C=C/C1=CC2=CC(=O)[C@]3(C)OC(=O)[C@@H](C(C)=O)[C@@H]3C2=CO1	-0.97% [at 38.5 µM]
C=C1C(=O)O[C@@H]2[C@H]1CC[C@H](C)[C@]1(CCC(=O)O1)C2(C)O (stereo not given in full)	0.113%
CN1CCN(c2ccc(-c3cccc(CN4CCOCC4)c3)cc2NC(=O)c2c[nH]c(=O)cc2C(F)(F)F)CC1	-0.417% [at 38.5 µM]
CC(C)OC(=O)N1CCC(Oc2ncnc3c2cnn3-c2ccc(S(C)(=O)=O)cc2F)CC1	-1.87%

System: Es-2
Assay: as above
Details: Gynecologic cancer cell panel viability, ATPlite luminescence, 48 h; series mostly up to 57.5 µM; activity change, negative = cytotoxicity: at the top concentration
Method in brief: as §1

SMILES	activity change, negative = cytotoxicity
COc1ccc(S(=O)(=O)Nc2cc(Cl)cc(Cl)c2OC)cc1N1CCNCC1	-6.48%
COc1ccc2cc(-c3cc(-c4cc(Cl)cc(Cl)c4)nn3C(C)c3ccc(C(=O)NCCC(=O)O)cc3)ccc2c1 (stereo not given)	19.1%
CCCCC1CCC(c2nc(-c3ccncc3)no2)CC1 (stereo not given)	-9.93%
CC(C)CCCCC(=O)N[C@@H](CO)C(=O)N[C@@H](CC(C)C)C(=O)[C@@]1(CO)CO1	-4.81%
COc1ccc(NC(=O)c2ccc(-c3ccc(C(=N)N)cc3C)cc2)cc1N1CCN(C)CC1	0.592%
CC(C)(Cc1nc(-c2ccc(O)cn2)no1)C(=O)NC1=C(C(=O)O)CCCC1	-2.45%
CCCN(CCc1ccsc1)C1CCc2c(O)cccc2C1 (stereo not given)	-0.0611%
CCn1c(=O)n([C@H]2CCCN(c3nccc(-c4cc5ccccc5o4)n3)C2)c2ccccc21	12.6%
CC(=O)OC1CC(C)(C(=O)O)CC2C3=CC(=O)C4C5(C)CCC(OC6OC(C(=O)O)C(O)C(O)C6OC6OC(C(=O)O)C(O)C(O)C6O)C(C)(C)C5CCC4(C)C3(C)CCC12C (stereo not given)	12.5% [at 11.6 µM]
COC1=CC(=O)C=C(C)C12Oc1c(Cl)c(OC)cc(OC)c1C2=O (stereo not given)	-7.57% [at 38.5 µM]
O=C(Nc1ccn(Cc2ccc(O)cc2C(F)(F)F)n1)c1c(F)cccc1F	-2.75%
Cc1cccc(N2CCN(C(=O)c3cc(S(=O)(=O)N(C)C)ccc3N3CCCC3)CC2)c1C	2.7%
COC(=O)c1ccnc(-c2cc(C(=O)Nc3ccc(C4(N)CC4)cc3)ccn2)c1	3.15%
COc1ccc(CCO[C@@H]2O[C@H](CO[C@H]3OC[C@](O)(CO)[C@H]3O)[C@@H](OC(=O)/C=C/c3ccc(O)c(O)c3)[C@H](O[C@@H]3O[C@@H](C)[C@H](O)[C@@H](O)[C@H]3O)[C@H]2O)cc1OC	-4.28% [at 25.3 µM]
CC(C)(C)c1ccc(C(=O)Nc2cn3cc(-n4ccnc4)ccc3n2)cc1	9.85%
C[C@@H](NC(=O)C(=O)c1c[nH]c2ccc([N+](=O)[O-])cc12)c1ccccc1	3.2%
COc1ccc(NC(=O)c2ccc(-c3ccc(-c4nnc(C)o4)cc3C)cc2)cc1N1CCN(C)CC1	-4.88%
C=C1C(=O)OC2CC(C)C(CCC(C)O)=CCC12 (stereo not given)	-3.35%
CC(C)Nc1nc(Nc2ccccc2)nc(-c2ccccc2)n1	-5.06%

SMILES	activity change, negative = cytotoxicity
O=C(NCCCNc1nc(Nc2cccc(CN3CCOCC3)c2)ncc1C1CC1)C1CCC1	-7.13%
Cc1cc2c(N3CCCC3)nc(N3CCCC3)nc2n1C	3.16%
Cc1cc(OCCCS(C)(=O)=O)cc(C)c1-c1cccc(COc2ccc(C3=CC(=O)NS3=O)cc2)c1 (stereo not given)	1.18%
O=C(c1cc(Cc2n[nH]c(=O)c3ccccc23)ccc1F)N1CCCNCC1	6.61%
CCNC1(C(N)=O)CCN(c2ncnc3c2nc(-c2ccccc2Cl)n3-c2ccc(Cl)cc2)CC1	-1.38%
CCCOc1ccc(S(=O)(=O)N2CCN(CCO)CC2)cc1-c1nc2c(CCC)cn(CC)c2c(=O)[nH]1	3.2%
CN1CCN(C2=Nc3ccccc3Nc3ccc(OS(=O)(=O)C(F)(F)F)cc32)CC1	-0.128%
CCOc1ccc(CCNC(=O)c2cc3sc(Cl)cc3n2C)cc1OCC	1.38%
NS(=O)(=O)c1ccc(NC(=O)Nc2ccc(F)cc2)cc1	-0.186%
O=C(Nc1cccnc1)c1cc(-c2ccnc(F)c2)ccc1OCc1ccccc1	-8.86%
Cc1cc(C)c(-n2cc(C)c3c(Cl)nc(C)nc32)c(C)c1	0.824%
Cc1cc(C)c(S(=O)(=O)n2cc(C)cc2C)c(C)c1	-3.36%
CC1=C(C(=O)Nc2cc(Cl)ccc2Cl)C(c2ccco2)C2=C(CCCC2=O)N1 (stereo not given)	0.986%
COc1ccc2c(NC(=O)Nc3cccc(C(F)(F)F)n3)ccnc2c1	-20.3%
CC[C@H](C)/C=C(C)/C=C/C1=CC2=CC(=O)[C@]3(C)OC(=O)[C@@H](C(C)=O)[C@@H]3C2=CO1	-2.42% [at 38.5 µM]
C=C1C(=O)O[C@@H]2[C@H]1CC[C@H](C)[C@]1(CCC(=O)O1)C2(C)O (stereo not given in full)	-12.1%
CN1CCN(c2ccc(-c3cccc(CN4CCOCC4)c3)cc2NC(=O)c2c[nH]c(=O)cc2C(F)(F)F)CC1	-0.827% [at 38.5 µM]
CC(C)OC(=O)N1CCC(Oc2ncnc3c2cnn3-c2ccc(S(C)(=O)=O)cc2F)CC1	-1.02%
